Assay outcomes as filed in PubChem BioAssay.
Most compounds without a hit are left out; they make up all but 0.4% or so of the library.
AID504770: E. coli YBA685 growth inhibition, screen for V. cholerae RctB inhibitors; E. coli YBA685 rctB-dependent plasmid, OD600 growth, 3 h; stronger effect = lower value; z-score (test concentration not listed); 130,000 compounds, 0.27% hits; AID 504770; in the data active = z-score below about -2, passing the limit was not always enough
CapD inh: CapD enzyme inhibition; purified CapD enzyme, fluorescence intensity read-out; stronger effect = lower value; z-score (concentration not given with the values); 140,000 compounds, 0.23% hits; in the data active = z-score mostly below about -2.9, no sharp cut-off; inactive = mostly above about -1.9
Starred values were filed as active, the others as inactive; i = inactive; x = no result given.

SMILES	AID504770	CapD inh
CCOC(=O)CCc1c(C)nc2ncnn2c1C	1.95	-0.22
N#CCC(=O)Nc1ccccc1Oc1ccccc1	-0.15	0.165
O=C(c1ccc(F)cc1)c1cc2ccc(O)cc2oc1=O	1.15	-6.37*
N#CS/C=C/C(=O)c1ccccc1	-2.7*	-0.725
O=C(CCNS(=O)(=O)c1ccccc1)N1CCCC1	0.25	-0.335
N#CC1(C#N)C2C=CC(C2)C1(C#N)C#N	-5.95*	0.765
CS(=O)(=O)N1CCN(c2ncccc2C(F)(F)F)CC1	-0.35	-0.09
CC1Cc2cc(S(=O)(=O)NC3CCCC3)ccc2N1C(=O)C1CC1 (configuration not stated)	-1.45	0.24
CC1(C)CC(C)(c2ccc(O)cc2O)NC(=S)N1 (configuration not stated)	x	-0.215
O=C(Nc1cccc(F)c1)c1ccccn1	0.15	x
CN(C)S(=O)(=O)Oc1ccc(C(=O)Nc2ccccc2Cl)cc1Cl	x	0.19
CCOc1ccc(C(=O)OCC(=O)NC2CCCCC2C)cc1 (configuration not stated)	0.15	-0.26
CC(=O)Oc1ccc(C2Nc3ccc(C(=O)O)cc3C3C=CCC32)c(OC(C)=O)c1 (configuration not stated)	x	-4.42*
O=C(NCCc1ccsc1)c1ccc2c(=O)n3c(nc2c1)CCCCC3	0.7	-0.185
Cc1ccc2c(c1C)NC(C(=O)O)C1CC=CC21 (configuration not stated)	-0.15	x
CCn1cc(C(=O)O)c(=O)c2cc(Cl)ccc21	0.25	-0.255
O=[N+]([O-])c1ccc(SCCO)c2nonc12	x	-3.98*
O=C(O)CCC(=O)c1ccc(Br)cc1	-3.1*	-1.3
O=C1/C(=C\O)CCc2occc21	-0.1	-8.14*
CC(=O)Oc1ccc(C2Nc3ccc(C(C)=O)cc3C3C=CCC32)c(OC(C)=O)c1 (configuration not stated)	x	1.34
C1CN2CN3CCN(CN1C3)C2	-2.4*	-0.215
C[C@H]1c2cccc(O)c2C(O)=C2C(=O)C3(O)C(O)=C(C(N)=O)C(=O)[C@@H](N(C)C)[C@@H]3[C@@H](O)[C@@H]21 (some centres not stated)	x	-0.365
CS(=O)(=O)c1ccc2nc(NC(=O)c3ccc(C(=O)c4ccccc4)cc3)sc2c1	-0.7	i
CN(C)[C@@H]1C(=O)C(C(N)=O)=C(O)[C@@]2(O)C(=O)C3=C(O)c4c(O)cccc4[C@@](C)(O)[C@H]3C[C@@H]12	-3.2*	0.03
CCC(=O)NC(c1c(C)[nH]n(-c2ccccc2)c1=O)(C(F)(F)F)C(F)(F)F	-3.25*	-0.055
SMILES	AID504770	CapD inh
S=c1nc2[nH]c3cc4c(cc3c2n[nH]1)OCCO4	1.3	x
N#Cc1ccccc1N1C(=O)C=CC1=O	-3.5*	-0.875
CN1C(=O)/C(=C\c2ccccc2)Sc2ccc(C(=O)NCc3cccs3)cc21	0.4	-6.91*
O=C(/C=C/C(=O)c1ccccc1)c1ccccc1	-1.55	x
Cc1ccc(C(=O)/C=C/N(C)C)cn1	-0.35	-2.84
O=C(O)c1cn(-c2ccc(F)cc2)c2cc(N3CCN(CC(F)(F)F)CC3)c(F)cc2c1=O	x	0.37
Cc1c(C(=O)O)sc2nc3n(c(=O)c12)CCC3	x	-5.21*
O=C(ON1C(=O)CCC1=O)c1ccccc1Cl	0.1	-0.13
O=C(O)c1cn(-c2ccc(F)cc2)c2cc(N3CCNCC3)c(F)cc2c1=O	-3.55*	x
CN(C)/C=C/C(=O)c1ccc(S(=O)(=O)c2ccccc2)cc1	-0.1	-1.3
O=c1c2ccccc2c(=O)c2c1c(Nc1ccccc1)cc1oc3cc(Cl)ccc3[nH]c12	x	0.33
CCOC(=O)CSc1nc2c(sc(=S)n2CC2CCCO2)c(=O)n1-c1ccc(F)cc1 (configuration not stated)	x	-0.95
Cn1c(N/C(=C\C(=O)c2cccs2)C(F)(F)F)nc2ccccc21	-2.7*	-1.86
c1ccc2c(c1)sc1ccccc12	0.1	-10.1*
CCNC(=O)CSc1nnc(-c2cc(OC)c(OC)c(OC)c2)o1	-6.1*	x
Cc1nn(-c2ccccc2)nc1CNS(C)(=O)=O	-0.65	0
NC(=NCCCCCCN=C(N)/N=C(\N)Nc1ccc(Cl)cc1)/N=C(\N)Nc1ccc(Cl)cc1	-5*	0.31
Cc1cc(C(=O)Nc2cccnc2)no1	-1.75	-2.45
N#CC(C#N)=Cc1c(Cl)nc2sccn12	-1.35	x
CC(C(=O)O)n1c(-c2cccs2)n[nH]c1=S (configuration not stated)	-0.55	x
Cc1ccc(/C=C2\SC(=S)N(CC(=O)Nc3nnc(C)s3)C2=O)cc1	x	0.145
CC(=O)N1C(=O)c2ccc([N+](=O)[O-])cc2C1=O	x	-0.65
COc1ccc(C(=O)OCC(=O)c2cc3c4c(c2)CC(=O)N4CCC3)cc1S(=O)(=O)N(C)C	1.25	x
CCN1CSC(=S)N(Cc2ccc(OC)cc2)C1	1.4	-0.275
CCCN1CCN(C(=O)c2sc3nc4n(c(=O)c3c2C)CCCC4)CC1	-0.3	0.71
SMILES	AID504770	CapD inh
O=Nc1ccc(NNC(=O)c2ccccc2O)cc1	-2.85*	-3.71
COc1ccc(NC(=O)c2nc(S(C)(=O)=O)ncc2Cl)cc1Cl	-0.85	-1.11
Cc1ccc(C)c(NC(=O)CN(C)C(=O)COc2ccccc2C#N)c1	-3.5*	x
CC1=NN(c2ccccc2)C(=O)/C1=C/c1cn(CC(O)CN2CCCCC2)c2ccccc12 (configuration not stated)	-0.5	-4.83*
O=C(Nc1ccccc1)c1ccc(F)cc1	-0.85	x
COc1ccc(/C=N/N=C(N)N)cc1OC	-0.4	0.47
O=C1CCCC2=C1C(c1ccco1)c1c([nH]n(-c3ccccc3)c1=O)N2 (configuration not stated)	0.1	-2.56
c1ccc(COCC(CSc2ccccc2)OCc2ccccc2)cc1 (configuration not stated)	1.35	-0.195
Cc1cc(NC(=O)COCc2cc(-c3ccc4c(c3)OCO4)on2)nn1Cc1ccc(Cl)cc1	-0.8	0.685
CC(=O)Oc1ccc(/C=N/NC(=O)CC2Sc3ccccc3NC2=O)cc1 (configuration not stated)	x	-0.295
O=C(C/C=N\OCc1ccc(Cl)c(Cl)c1)Nc1ccc(F)cc1F	x	-0.02
CC1CCCCC1NC(=O)COC(=O)c1ccc(Cl)c(S(N)(=O)=O)c1 (configuration not stated)	-3.05*	x
Cc1ccc(C)c(SCC(=O)N(C)C)c1	-0.6	x
COC(=O)c1ccc(COC(=O)C2Cc3ccccc3CN2C(=O)c2ccco2)cc1 (configuration not stated)	-0.55	x
OC(CN1CCCCC1)c1ccc2cc[nH]c2c1 (configuration not stated)	-0.1	-0.615
Clc1cc2c(c3ncccc13)OCN(CCc1ccccc1)C2	-2.55	x
CCn1cc(C(=O)O)c(=O)c2cc3c(cc21)OCO3	-3.75*	7.46
C(=N\n1cnnc1)/c1ccccc1	-0.15	0.405
CCn1cc(C(=O)O)c(=O)c2cc(F)c(N3CCNCC3)cc21	-4.65*	0.24
CC1=C(C(=O)Nc2ccc(Cl)cc2)C(c2ccco2)C(C#N)=C(SCC(N)=O)N1 (configuration not stated)	x	2.27
O=C(CCc1nc(-c2ccc(Cl)cc2)no1)Nc1cccc(Cl)c1Cl	x	0.145
CS(=O)(=O)c1ccc(C(=O)Nc2ccccc2)cc1	-0.85	-2.85*
O=C(O)CCC(=O)c1ccc(I)cc1	1.5	-0.51
NC(=O)c1cc(-c2ccc(Cl)cc2)no1	-0.8	-0.425
CCOC(=O)c1ccccc1NC(=O)c1sc2ncn(CC(=O)Nc3ccccc3OC)c(=O)c2c1C	x	-0.705
